# GLP1R inv ag = GLP-1 receptor (human) inverse agonism. P43220. HEK293 GLP-1R CRE-luciferase, luminescence, 24 h; GLP-1R form is constitutively active. Potency, µM (doses to about 38.3 µM), without a hit: at the highest dose activity change, negative = inhibition, most hits filed as inhibitors. 410,000 tested, 1.6% active; also: potency is read from the fitted curve at half-maximal effect; % is scaled to controls: 0 for no effect and ±100 for the full control effect; nearly all actives have a fitted effect of over 55% in size
# Target sequence (P43220 whole entry, looked up): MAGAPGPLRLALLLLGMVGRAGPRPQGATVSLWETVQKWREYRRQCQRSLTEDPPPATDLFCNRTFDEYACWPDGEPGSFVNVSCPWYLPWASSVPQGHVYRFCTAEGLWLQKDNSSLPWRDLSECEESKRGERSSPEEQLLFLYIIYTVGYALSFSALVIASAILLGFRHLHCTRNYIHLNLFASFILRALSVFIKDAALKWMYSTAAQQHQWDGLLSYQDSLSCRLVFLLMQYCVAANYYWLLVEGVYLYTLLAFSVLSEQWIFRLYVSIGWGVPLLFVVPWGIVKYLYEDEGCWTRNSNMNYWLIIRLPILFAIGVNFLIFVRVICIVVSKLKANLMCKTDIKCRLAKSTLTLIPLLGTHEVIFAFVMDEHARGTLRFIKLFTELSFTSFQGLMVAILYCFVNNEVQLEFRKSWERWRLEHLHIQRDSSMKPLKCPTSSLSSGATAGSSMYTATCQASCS
#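 Seeding at 200 cells/uL, 12 h culture, 24 hr compound treatment, then luciferase reagent and a luminescence read; cells are HEK293 stably expressing a constitutively active GLP-1R plus cAMP-responsive luciferase.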
# GLP-1R agonist = GLP-1 receptor (human) agonism | AID 624172 | 380,000 tested, 0.007% active | HEK293 GLP-1R CRE-luciferase, luminescence, 4-6 h; cells express a hypersensitive GLP-1R form | Potency, µM (series often up to 45.6 µM), for the others: at the top dose activation, usual class: activators; also: potency is read from the fitted curve at half-maximal effect; % of control where 0% means no effect
# HEK293 tox = cytotoxicity in counter-screen for GLP-1R inverse agonists; Potency, µM (top dose mostly 38.3 µM), for the others: top-dose activity change, negative = inhibition, actives largely listed as inhibitors; 410,000 tested, 0.13% active; HEK293 cAMP-luciferase reporter cells, luminescence, 24 h;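 also: loss of luciferase light is scored as toxicity; potency is read from the fitted curve at half-maximal effect; % is scaled to controls: 0 for no effect and ±100 for the full control effect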
#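 Cells in DMEM/10% Nu serum/1% pen-strep, 1536-well format. Pre-incubated 12 h, dosed with 23 nL compound, incubated a further 24 h. Luciferase detection, 12 min at room temp, luminescence.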
# uPA generation = blocks generation of uPA at the cell surface. cell surface uPA generation assay, qHTS. Potency, µM (doses to about 38.3 µM), for the others: at the highest dose activity change, negative = inhibition, hits mostly inhibitors. 330,000 tested, 0.31% active; active = well fitted inhibition curve with a large enough effect; inconclusive = small, poorly fitted or top-dose-only effect; inactive = no such curve, though single readings can be large or run the other way; tested in mouse RAW 264.7 cells; also: potency is read from the fitted curve at half-maximal effect; % is scaled to controls: 0 for no effect and ±100 for the full control effect; nearly all actives have a fitted effect of over 55% in size
# CCT chaperon mod = cytosolic chaperonin activity modulation. 360,000 tested, 0.3% active. AID 651819. purified chaperonin ATPase assay, HTRF ADP detection, 30 min. activity change, % (no concentration beside the values), hits read low; in the data active = activity change below about -30%; also: % is scaled to controls: 0 for no effect and ±100 for the full control effect
#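 We incubate TRiC, 40 or 20 nM final, with library compounds at 76 uM and 10 uM ATP for 30 min at 37 °C. ADP formed is detected with Transcreener HTRF reagents after 30 min at room temperature.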
# MmCpn inh = blocks the Methanococcus maripaludis chaperonin Mm-Cpn. Potency, µM (titrated, usually from 76.9 µM), inactives show at the top dose activity, negative = inhibition, actives largely listed as inhibitors. 330,000 tested, 0.031% active. purified Mm-Cpn ATPase, ADP Transcreener TR-FRET; also: potency is read from the fitted curve at half-maximal effect; % is scaled to controls: 0 for no effect and ±100 for the full control effect; nearly all actives have a fitted effect of over 80% in size
#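 Inhibition of chaperonin ATP hydrolysis is measured as reduced ADP production, detected by competitive TR-FRET in which signal falls with ADP. Final enzyme 25 nM and ATP 10 uM, reacted 30 min at 37°C.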
# The depositor's hits bear a star; ? = inconclusive; . = no result shown; [ ] = remark or other dose. In the library only some 2.2% were active in any assay of this set; here they are far more common. Unless noted, calls follow the shape of the dose curve; as a rule, active = well fitted curve in the direction sought with a large enough effect; inconclusive = small, poorly fitted or top-dose-only effect, or another doubt; inactive = no such curve, though single readings can be large; an effect the other way counts as inactive or inconclusive.
SMILES,GLP1R inv ag,GLP-1R agonist,HEK293 tox,uPA generation,CCT chaperon mod,MmCpn inh
COc1ccc(NC(=S)NC(C)C(c2ccccc2)N2CCOCC2)cc1 (centres undefined),-13%,12%,0%,5%,-1,-1%
COc1ccccc1OCC(=O)N/N=C1\CCCCc2ccccc21,10µM*,11%,3%,4%,-2,0%
COc1c(Cl)cc(C(=O)N(Cc2ccc(C)o2)C2CCS(=O)(=O)C2)cc1Cl (centres undefined),-12%,.,-1%,.,.,.
CCOC(=O)c1ccc(N2C(=O)c3n[nH]c(-c4ccco4)c3C2c2ccc(F)cc2)cc1 (centres undefined),?,-6%,-24%,.,.,.
COc1ccc(CCNC(=O)c2cc(Nc3cc(C)cc(C)c3)nc3ccccc23)cc1OC,4.5µM*,-9%,3%,.,.,.
CC1CCN(C(=O)Cn2c(SCC(=O)Nc3ccc(F)cc3)nc3ccccc32)CC1,-25%,.,-3%,.,.,.
Cc1cc(C)c(SSc2nnnn2-c2ccccc2)c(C)c1,-3%,-2%,16%,.,-38*,.
COc1cc(C(=O)Nc2nnc(S(=O)(=O)N3CCCCCC3)s2)cc(OC)c1OC,63%,-5%,-1%,3%,-32*,-3%
CC1(C(=O)NS(=O)(=O)c2ccc(Br)cc2)CCN1C(=O)CCc1cccs1 (centres undefined),-2%,0%,-2%,.,-1,.
CCn1c(C)[n+](CC)c2ccc(C(=O)N(C)c3ccccc3)cc21,-3%,2%,-9%,4%,-33*,-3%
CCOC(=O)c1cc(-c2ccc(OC)cc2)n(CCC(=O)NC2CCCCC2)c1C,?,.,16%,.,.,.
Cc1c(C(=O)Nc2nc(-c3ccc(F)cc3)ns2)oc2ccc(Cl)cc12,6%,.,10%,.,.,.
CCCSc1ncc(Cl)c(C(=O)N(Cc2ccc(Cl)cc2)Cc2ccco2)n1,-79%,.,-15%,.,.,.
CC(C)N1[N]C(=C2C=c3cc(O)ccc3=N2)c2c(N)ncnc21,.,0%,.,.,.,.
CN(C)CCCNC(=O)/C=C/c1ccc2c(c1)OCO2,2%,-6%,1%[1.53 µM],0%,-3,0%
O=c1cc(-c2ccccc2)[nH]c2ccc(F)cc12,?,9%,5%,0.4µM*,-1,3%
CCCCCC[n+]1c(-c2ccccc2)csc1Nc1ccccc1,2.2µM*,0%,0%,2%,-3,-1%
C=C(C)COc1ccc(-c2nc(N)nc(C(F)(F)F)c2-c2ccc(OC)cc2)c(O)c1,?,7%,-3%,-6%,-4,-2%
Cc1nn2c(N3CCOCC3)cc(C(C)C)nc2c1-c1ccccc1,11%,-3%,4%,?,1,1%
O=C(NNC1=C(C(=O)C(F)(F)F)CCC1)c1cccc(Cl)c1,2.8µM*,1%,?,-5%,0,1%
O=C(O)c1ccc(N=Cc2c(O)ccc3oc4c(c23)CCCC4)cc1,-14%,-1%,1%,2%,0,1%
CCOc1cc(/C=N/NC(=O)Cc2ccc(C(F)(F)F)cc2[N+](=O)[O-])c(Br)cc1OC,-18%,-9%,-9%,-4%,0,0%
Nc1cc(C(F)(F)F)ccc1NCCc1ccccn1,?,17%,6%,-3%,-107*,-5%
COC(=O)c1cccc(NC(=O)/C=C/c2ccc3c(c2)OCO3)c1,3.5µM*,-19%,-21%,-5%,-2,2%
O=S(=O)(c1ccccc1Cl)N1CCC(Cc2ccccc2)CC1,7.9µM*,6%,40%,0%,0,4%
SMILES,GLP1R inv ag,GLP-1R agonist,HEK293 tox,uPA generation,CCT chaperon mod,MmCpn inh
CCCC(=O)Nc1ccc(C(=O)Nc2cc(C(F)(F)F)ccc2Cl)cc1,6.3µM*,-2%,?,-5%,1,-1%
O=C(COc1ccccc1-c1ccccc1)N/N=C/c1ccncc1,?,8%,-7%,3%,-10,2%
CO/N=C/C(=N\Nc1ccccc1)C(=O)c1ccccc1,?,21%,12%,-9%,1,1%
O=C(N[C@@H](Cc1ccccc1)C(=O)N1CCC2(CC1)NCCc1[nH]cnc12)c1cccc(Br)c1,10µM*,8%,-22%,2%,-2,-1%
Cn1c(=O)c([N+](=O)[O-])c(NCc2ccccc2)c2ccccc21,8%,4%,-13%,0%,-56*,-5%
CCN(Cc1nc(-c2ccc(Cl)cc2)no1)CC1CCCO1 (centres undefined),1.3µM*,5%,21%,4%,-1,0%
Cc1cc(C)cc(Nc2nc(-c3ccc(S(=O)(=O)N4CCCC4)cc3)cs2)c1,3.5µM*,1%,-18%,?,-3,-25%
Oc1ccc(NCc2ccccc2OCc2ccccc2F)cc1,9%,11µM*,?,-11%,-1,-6%
Cc1nn2c(NCC(C)C)c3c(nc2c1-c1ccccc1)CCC3,0%,4%,1%,.,1,1%
Cc1ccc(NCc2cccn2-c2nnc(N3CCC(C(=O)NCc4ccc(F)cc4)CC3)s2)cc1,?,.,0%,.,.,.
C(=N\Nc1nc2ccccc2[nH]1)/c1ccc2c(c1)OCCO2,?,-7%,-24%,?,-2,-4%
CCCCCCCC/C=C\CCCCCCCCN,.,2%,.,.,.,.
CC(C)N(Cc1nc(-c2ccccc2)no1)C(=O)C(Cl)(Cl)Cl,11µM*,11%,5%,-18%,-2,-12%
CS(=O)(=O)c1cccc(-c2nnc(NC(=O)c3ccc4c(c3)OCCO4)o2)c1,-4%,.,3%,.,.,.
COc1ccc(NC(=O)CCS(=O)(=O)c2ccccc2Cl)cc1S(=O)(=O)Nc1ccc(Cl)cc1,6.3µM*,9%,-30%,?,3,1%
COC(=O)CSc1nc2c(cnn2-c2ccc(F)cc2)c(=O)[nH]1,9%,10%,-3%,-1%,-32*,-2%
COc1ccccc1N1CCN(CC(C)N(C(=O)C2CCCCC2)c2ccccn2)CC1 (centres undefined),10µM*,3%,-3%,7%,-1,0%
Oc1ccc2ccccc2c1CNc1ccc2ccccc2c1,?,7%,?,-4%,-37*,.
CCc1ccc2oc(C(=O)N(Cc3cccc(Cl)c3)Cc3ccco3)c(C)c2c1,8.9µM*,.,13%,.,.,.
O=C(Cn1nc(C(F)(F)F)c2c1CCCC2)Nc1ccc(Br)cc1,?,.,4%,.,.,.
O=C(/C=C/c1cn(-c2ccccc2)nc1-c1cccc(Cl)c1)N1CCN(c2ccccn2)CC1,7.1µM*,2%,-9%,-13%,0,1%

# Screens (PubChem)
